Activity calls are given as the source filed them. How the source made its calls: active means hit-call score of the fitted dose curve at least 0.9, where 1 is the maximum; inactive means score below 0.9.
These compounds were tested on Interferon-gamma inducible Protein 10 (IP10), CXCL10 (gene 3627) (assay: BSK_KF3CT_IP10: BioMAP Diversity Plus: KF3CT Assay for Interferon-gamma inducible Protein 10 (IP10) Biomarker Activity (AID 2283068)). Details: primary human keratinocytes with fibroblasts; actives raise or lower the signal.
Procedure: BSK_KF3CT is a cell-based, multiplexed-readout assay that uses keratinocytes and foreskin fibroblasts, a human skin primary cell co-culture, with measurements taken at 24 hours after chemical dosing in a 96-well plate.BSK_KF3CT_IP10 is an assay component measured in the BSK_KF3CT assay. It measures IP-10 antibody related to regulation of gene expression using ELISA technology.Data from the assay component BSK_KF3CT_IP10 was analyzed into 1 assay endpoint. This assay endpoint, BSK_KF3CT_IP10, was analyzed with bidirectional fitting relative to DMSO as the negative control and baseline of activity. Using a type of binding reporter, gain or loss-of-signal activity can be used to understand changes in the signaling as they relate to the gene CXCL10. Furthermore, this assay endpoint can be referred to as a primary readout, because this assay has produced multiple assay endpoints where this one serves a signaling function. To generalize the intended target to other relatable targets, this assay endpoint is annotated to the cytokine intended target family, where the subfamily is chemotactic factor.
The levels of cell surface (or secreted, indicated by the prefix "s") biomarker endpoints were measured by ELISA. Overt cytotoxicity to cells in confluent adherent cultures (all systems other than the BT system) was assessed by measuring total protein levels using sulforhodamine B (SRB) staining in parallel cultures at the time of biomarker measurements, indicated as SRB endpoints. For proliferation assays for adherent cell types, individual cell types are cultured at sub-confluence and relative cell numbers quantified by SRB staining at time points optimized for each system (48 h: 3C and CASM3C systems; 72 h: BT and HDF3CGF systems; 96 h: SAg system). SRB was performed by staining cells with 0.1% SRB after fixation with 10% TCA and reading wells at 560 nm.Viability and proliferation of PBMC (T cells) was quantified by Alamar Blue reduction for the SAg and BT systems. For PBMC viability (referred to as PBMC Cytotoxicity within the assay endpoint names), cells were plated (75,000/well in a 96-well plate) and then chemical samples added for 1 h before addition of activators, SEB and TSST-1 (20 ng/mL final concentration each). Cells were incubated for 90 h. Then, Alamar Blue (20 uL/well) (Invitrogen, Cat DAL1100) was added for 6 h, and the plates were read with a fluorescence microplate reader at 546/580 nm (excitation/emission). For PBMC proliferation, cells were plated and activated as above but incubated for only 16 h prior to addition of Alamar Blue. Plates were read after 6 h.

Row | SMILES | AC50 | outcome
1 | CCCOCC(=Nc1ccc(Cl)cc1C(F)(F)F)n1ccnc1 | 29.1 µM (active) | 
2 | CCCSP(=O)(OCC)SCCC |  | inactive
3 | CCOC(=O)CC(SP(=O)(OC)OC)C(=O)OCC (stereo not given) |  | inactive
4 | CCOC(=O)COc1cc(-c2nn(C)c(OC(F)F)c2Cl)c(F)cc1Cl |  | inactive
5 | CNc1cnn(-c2cccc(C(F)(F)F)c2)c(=O)c1Cl |  | inactive
6 | CCCCN(CC)c1c([N+](=O)[O-])cc(C(F)(F)F)cc1[N+](=O)[O-] | 27.9 µM (active) | 
7 | CC(C)=CC1C(C(=O)OCN2C(=O)C3=C(CCCC3)C2=O)C1(C)C (stereo not given) |  | inactive
8 | CCOP(=O)(NC(C)C)Oc1ccc(SC)c(C)c1 (stereo not given) |  | inactive
9 | Cc1ccn2nc(S(=O)(=O)Nc3c(F)cccc3F)nc2n1 |  | inactive
10 | CN(C)C(=O)Nc1cccc(C(F)(F)F)c1 |  | inactive
11 | CCOP(=S)(OCC)Oc1ccc([N+](=O)[O-])cc1 | 32.7 µM (active) | 
12 | CCC(=O)Nc1ccc(Cl)c(Cl)c1 |  | inactive
13 | CC[C@H](C)[C@H]1O[C@]2(C=C[C@@H]1C)C[C@@H]1C[C@@H](C/C=C(\C)[C@@H](O[C@H]3C[C@H](OC)[C@@H](O[C@H]4C[C@H](OC)[C@@H](NC)[C@H](C)O4)[C@H](C)O3)[C@@H](C)/C=C/C=C3\CO[C@@H]4[C@H](O)C(C)=C[C@@H](C(=O)O1)[C@]34O)O2 | 8.17 µM (active) | 
14 | CCc1cccc(C)c1N(C(=O)CCl)C(C)COC (stereo not given) | 33.2 µM (active) | 
15 | C[Si](Cn1cncn1)(c1ccc(F)cc1)c1ccc(F)cc1 |  | inactive
16 | CCCSP(=O)(OCC)Oc1ccc(Br)cc1Cl (stereo not given) |  | inactive
17 | CCc1cccc(CC)c1N(COC)C(=O)CCl |  | inactive
18 | CCOP(=S)(OCC)SCCSCC | 37 µM (active) | 
19 | CCCCSP(=O)(SCCCC)SCCCC |  | inactive
20 | CNC(=O)ON=C(C)SC |  | inactive

Row | SMILES | AC50 | outcome
21 | CSc1nnc(C(C)(C)C)c(=O)n1N |  | inactive
22 | CN1COCN(Cc2cnc(Cl)s2)C1=N[N+](=O)[O-] |  | inactive
23 | COc1cccc(C(=O)NN(C(=O)c2cc(C)cc(C)c2)C(C)(C)C)c1C |  | inactive
24 | CCCOc1nn(C(=O)NS(=O)(=O)c2ccccc2C(=O)OC)c(=O)n1C |  | inactive
25 | CCNc1nc(Cl)nc(NC(C)(C)C#N)n1 |  | inactive
26 | Cc1nn(-c2cc(NS(C)(=O)=O)c(Cl)cc2Cl)c(=O)n1C(F)F |  | inactive
27 | O=[N+]([O-])c1cc(C(F)(F)F)c(Cl)c([N+](=O)[O-])c1Nc1ncc(C(F)(F)F)cc1Cl | 7.9 µM (active) | 
28 | CSC1=N[C@@](C)(c2ccccc2)C(=O)N1Nc1ccccc1 |  | inactive
29 | CNC(=O)ON=C(SC)C(=O)N(C)C |  | inactive
30 | CCCCOC(=O)[C@@H](C)Oc1ccc(Oc2ccc(C#N)cc2F)cc1 |  | inactive
31 | CC1=NNC(=O)N(/N=C/c2cccnc2)C1 |  | inactive
32 | C[N+]1(C)CCCCC1 |  | inactive
33 | CC(C)N(C(=O)SCC(Cl)=C(Cl)Cl)C(C)C | 36.3 µM (active) | 
34 | COP(=O)(NC(C)=O)SC (stereo not given) |  | inactive
35 | N#CSCSC#N | 8.38 µM (active) | 
36 | COP(=O)(OC)C(O)C(Cl)(Cl)Cl (stereo not given) |  | inactive
37 | CCc1cnc(C2=NC(C)(C(C)C)C(=O)N2)c(C(=O)O)c1 (stereo not given) |  | inactive
38 | CC(Oc1cccc(Cl)c1)C(=O)O (stereo not given) |  | inactive
39 | CCC(=NOC/C=C/Cl)C1=C(O)CC(C2CCOCC2)CC1=O (stereo not given) |  | inactive
40 | CNC(=O)Oc1cccc2c1OC(C)(C)O2 |  | inactive

From PubChem BioAssay (EPA / NIEHS)
